Laboratory results taken from PubChem BioAssay AID1159580 (chemical genetic matrix, 2015).
Hit rate of the full screen: of about 5,500 compounds, about 2,000 (36%) were called active. Not shown: some 18% with an inconclusive outcome. Cut-off read from the data, not from the text of the source: active = normalized growth mostly below about 0.91 (no sharp cut-off); inconclusive = no clear call, values can overlap the other calls; inactive = mostly above about 0.92. The list shows a part of the results.

Assay: chemical genetic growth profiling, strain panel (AID 1159580);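 note: tested at 20 µM; growth read once vehicle control cultures reached saturation at 30 °C; 1 = growth at the plate median or of vehicle wells; lower values mean less growth of the strain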
Conditions: S. cerevisiae deletion strains, growth OD

Measured: normalized growth

NC(C(=O)O)c1cc(=O)[nH]o1 (centres undefined)
inactive: locus YAL013W, strain DEP1, stronger effect = lower value 1.02 | locus YAL040C, strain CLN3, stronger effect = lower value 1.01 | locus YCL061C, strain MRC1 (second series), stronger effect = lower value 1 | locus YDR150W, strain NUM1, stronger effect = lower value 1 | locus YDR363W, strain ESC2, stronger effect = lower value 1.04 | locus YER002W, strain NOP16, stronger effect = lower value 1.01 | locus YGR229C, strain SMI1, stronger effect = lower value 1.04 | locus YMR263W, strain SAP30, stronger effect = lower value 1 | locus YMR307W, strain GAS1, stronger effect = lower value 1.01 | locus YNL153C, strain GIM3, stronger effect = lower value 1.04 | locus YNL175C, strain NOP13, stronger effect = lower value 1.02 | locus YNL197C, strain WHI3, stronger effect = lower value 0.999 | locus YNL224C, strain SQS1, stronger effect = lower value 0.996 | locus YOR083W, strain WHI5 (second series), stronger effect = lower value 1.01
